The campaign covered roughly 69,000 compounds. About 8,600 (12%) showed an effect of 50% or more. The entries come from a sample that favours strong results as a whole.
The compounds below were run on Plasmodium berghei (assay: Screen against P. berghei liver stage (PbLuc), transformed with Luciferase, at 10uM). Details: tested at 10 uM.
Format: functional, HepG2
COc1ccccc1CNC(=O)CN(C)C(C)c1ccon1 (centres undefined) showed an INHIBITION of -13.6%.
Compound c1cncc(CN2CCC3(CCCN(c4nncs4)C3)C2)c1 (centres undefined) has an INHIBITION of -11.6%.
Compound O=C(Nc1ncn(Cc2cccc(Br)c2)n1)C1CCC1 has an INHIBITION of 37.2%.
Work on O=C(NCC1CCCOC1)c1ccc(-c2ccccc2)[nH]c1=O (centres undefined) yielded an INHIBITION of -29.1%.
With Clc1ccccc1CN1CCCC(c2nnc(-c3cnccn3)o2)C1 (centres undefined) the INHIBITION was 2.71%.
For CS(=O)(=O)NCCN1CCCC1c1ccc(Cl)cc1 (centres undefined), the INHIBITION was 50.3%.
In the case of Cc1ccccc1CNC(=O)c1ccccc1-n1cc(CN)cn1, the INHIBITION is reported as 20.8%.
Compound O=C([C@H]1CCCN1)N1CC2(CCNCC2)c2cc(Cl)ccc21 has an INHIBITION of 58.3%.
Compound Cc1nc(CN2CCCC(N(C)CCCc3ccccc3)C2)no1 (centres undefined) has an INHIBITION of -11.4%.
Work on Cc1cc(CN2CCN(C(=O)NC(C)c3cccnc3)CC2)no1 (centres undefined) yielded an INHIBITION of 7.15%.
Compound O=C1NCCCc2[nH]c(C3CCN(C(=O)C4CC4)CC3)nc21 has an INHIBITION of 10.4%.
Compound O=c1[nH]c(-c2ccncc2)ncc1-c1ccnc(NC2CCCCC2)n1 has an INHIBITION of 1.11%.
Compound CCNC(=O)N1CCc2ccc(NC(=O)NCCOCC)cc21 has an INHIBITION of -26.8%.
With CCCn1c(C)cc(C(=O)CN2C(=O)c3ccccc3CS2(=O)=O)c1C the INHIBITION was 31.8%.
C[C@H](NC(=O)Cc1csc(-c2cccc(Cl)c2)n1)C(=O)O was tested, and the INHIBITION was 35%.
Cc1noc(C)c1CN(C)c1ncnc2onc(C)c12 was tested, and the INHIBITION was 74.7%.
Cc1ncc2c(n1)C1(CCN(C(=O)C3CC3)CC1)OCC2 gave an INHIBITION of 7.15%.
CN(C)CCN(Cc1cccc(F)c1)C(=O)c1ccn(C)c(=O)c1 showed an INHIBITION of 31.1%.
Work on CN1CCC(CNC(=O)c2ccc3cccc(Cl)c3n2)C1 (centres undefined) yielded an INHIBITION of 9.4%.
COc1cc(C(=O)N2CC3(CCNCC3)c3cc(Cl)ccc32)ccn1 gave an INHIBITION of -17.1%.
O=C(NCCN1CCCCC1)c1ccn(-c2ccc(F)cc2)n1 was tested, and the INHIBITION was -2.53%.
In the case of Cc1cncc(C2CCCN(C(=O)c3c[nH]c(=O)[nH]c3=O)C2)n1 (centres undefined), the INHIBITION is reported as 11%.
c1ccc(OC[C@H]2CCC[C@]23CN(Cc2nccs2)CCO3)nc1 gave an INHIBITION of 38.7%.
CSCCN1C(=O)CC(C)(c2ccc(Br)cc2)C1=O (centres undefined) showed an INHIBITION of 42.1%.
For COc1ccc(N(C(=O)c2ccccn2)C(C)C)cc1F, the INHIBITION was 50.8%.
In the case of COc1cc(F)ccc1NC(=O)NC(C)C(=O)NC(C)(C)C (centres undefined), the INHIBITION is reported as 50.1%.
Compound COc1c(CNC(C)c2sc(C)nc2C)c(C(C)C)nn1C (centres undefined) has an INHIBITION of 33.7%.
O=C(c1ccc[nH]1)N1Cc2nccn2CC(COc2cccnc2)C1 (centres undefined) was tested, and the INHIBITION was 3.58%.
O=C1NCCN1C1CCN(Cc2nc(-c3ccc(F)cc3)no2)CC1 showed an INHIBITION of 93.6%.
Work on CC(C)c1nnc(CN2CCCC(Cn3cncn3)C2)o1 (centres undefined) yielded an INHIBITION of 22.03%.
N#Cc1cccnc1NCc1cccnc1N1CCC(C(N)=O)CC1 showed an INHIBITION of -0.182%.
Work on C=c1ccoc1=C1NN=C(CNCCn2cccn2)O1 yielded an INHIBITION of 34.1%.
For Cc1noc(C)c1CN1CCC(c2ccnn2CCO)CC1, the INHIBITION was -43.5%.
Fc1ccc(-c2nc(CN3CCCC3Cn3cncn3)co2)cc1 (centres undefined) showed an INHIBITION of 4.71%.
c1cc2cc[nH]c2c(CC2CN(Cc3cscn3)C2)n1 gave an INHIBITION of 53.6%.
With O=C1COC2(CCN(Cc3cccnc3)CC2)CN1c1ccccc1 the INHIBITION was 48.4%.
CC(C)C(=O)NC1CCCN(C(=O)c2ccc(O)c(Cl)c2)C1 (centres undefined) was tested, and the INHIBITION was 66.2%.
For CN(C)C(=O)CN1CCC2(CCCN(Cc3cccnc3)C2)C1=O (centres undefined), the INHIBITION was 72.9%.
For COc1ccc(Oc2ncccc2C(N)=O)cc1CN1CCCC1, the INHIBITION was 51.2%.
For CCOc1cccc(C(=O)N2CCCn3nc(CCC(=O)O)cc3C2)c1, the INHIBITION was -19%.
For CC(C)c1nn(C)c(N(C)C)c1CNC1CCCCNC1=O (centres undefined), the INHIBITION was -4.13%.
Work on COc1ccc(S(=O)(=O)N2CCc3ccc(F)cc32)cc1C(=O)O yielded an INHIBITION of 15.3%.
Work on Cc1nc2cc(C3CCOCC3)nn2c(NCC2COCCO2)c1C (centres undefined) yielded an INHIBITION of 32.75%.
For COc1ccc2[nH]cc(-c3ccnc(N4CCC(C)CC4)n3)c2c1, the INHIBITION was 36.7%.
In the case of Cc1cnn(C2CN(c3ncnc4[nH]ccc34)C2)c1, the INHIBITION is reported as 15%.
In the case of OCCOCc1n[nH]c2c1CN(Cc1ccccn1)C2, the INHIBITION is reported as 35.8%.
Compound COCc1nn(CC2CC2)c2c1CN(Cc1ccco1)CC2 has an INHIBITION of 26%.
For NC(=O)C1CCN(c2nc3nccc(-c4ccncc4)c3c(=O)[nH]2)CC1, the INHIBITION was 41.6%.
Work on COc1cccc(Cn2ncnc2CCSC)c1 yielded an INHIBITION of -32.9%.
COC(=O)CCC(=O)N1CCCC2(CCCN2Cc2cccc(F)c2)C1 (centres undefined) was tested, and the INHIBITION was 37.6%.
Work on CN1CCCn2c(nc(CNC(=O)c3nccn3C)cc2=O)C1 yielded an INHIBITION of 13.7%.
For Cc1ccccc1SC1CCN(C(=O)C2[C@H]3CNC[C@@H]23)CC1 (some centres undefined), the INHIBITION was 90.7%.
For Cc1cccc(NC(=O)c2[nH]nc(C(C)C)c2Br)n1, the INHIBITION was 65%.
CS(=O)(=O)c1cc(NC(=O)COc2ccccc2F)cc(C(=O)O)c1 was tested, and the INHIBITION was 1.98%.
With Cc1ccc(-c2c(C(=O)NC3CCN(C)CC3)csc2C)cc1 the INHIBITION was 68.4%.
Work on Cc1cc(C)n(-c2ccc(CNCc3ccc(C)o3)cn2)n1 yielded an INHIBITION of 34.75%.
For Cn1cccc1CN(C(=O)Cc1cccs1)C1CC1, the INHIBITION was 6.54%.
With Cc1noc([C@@H]2C[C@H](NC(=O)NC(C)C)CN2C)n1 the INHIBITION was 50.2%.
In the case of CCOC(=O)COc1ccc(C(C)=O)c(O)c1, the INHIBITION is reported as 38.2%.
Work on CC(=O)Nc1ccc(CCC2(NC(=O)C3CCCO3)CCCCC2)cn1 (centres undefined) yielded an INHIBITION of -1.16%.
For COCCN1CCC2(COCc3cnc(-c4ccccc4)nc32)C1 (centres undefined), the INHIBITION was 6.79%.
With Cc1nc(N2CCOCC2)nc2c1CCN(Cc1cccnc1)CC2 the INHIBITION was 4.92%.
COCCC(=O)NCC1COc2cc(OC)ccc2C1 (centres undefined) was tested, and the INHIBITION was 72.7%.
COc1ccc(CCC2CCCN(CC(=O)O)C2)cc1 (centres undefined) showed an INHIBITION of 23.9%.
In the case of Cc1csc(C(C)(C)NCCNS(C)(=O)=O)n1, the INHIBITION is reported as -1.75%.
Nc1nc(CCNc2ncnc3c2CCN(C(=O)C2CC2)C3)cs1 gave an INHIBITION of -66.7%.
CN(C)CCNC(=O)c1nc2c(o1)CN(C(=O)c1cccnc1)C2 was tested, and the INHIBITION was -75.3%.
Compound COC(=O)c1ccc(CN(C(C)C)C(C)C)o1 has an INHIBITION of 42.1%.
In the case of CSCC(=O)N[C@H]1CN(CC2CCOCC2)C[C@@H]1c1ccccc1, the INHIBITION is reported as -69.6%.
Compound O=C1N(c2cccnc2)CCC12CCCN(Cc1ccoc1)C2 (centres undefined) has an INHIBITION of -29.3%.
For CCOCCN1CCN(CCOC)CC1C (centres undefined), the INHIBITION was 11.4%.
In the case of COC(=O)C(C)(C)NC(=O)C1CC(=O)N(C2CCCC2)C1 (centres undefined), the INHIBITION is reported as 20.1%.
Work on CC(C)Oc1ncccc1CNC(=O)NC1CCOc2ccccc21 (centres undefined) yielded an INHIBITION of 42.9%.
In the case of CNc1ncc(C(=O)N[C@H]2CN(CCCSC)C[C@@H]2C2CC2)cn1, the INHIBITION is reported as 1.71%.
Work on Cc1cc(C)nc(Nc2cccc(C3CCCN(CC4CC4)C3)n2)n1 (centres undefined) yielded an INHIBITION of 47.2%.
CC(=O)NCCNC(=O)NCc1ccc(-n2ccc(C(F)(F)F)n2)cc1 gave an INHIBITION of -12.1%.
CN(C)CC1(O)CCN(Cc2cnc3c(-c4ccccc4)cnn3c2)C1 (centres undefined) gave an INHIBITION of 20.2%.
COc1cccc(CN2CCc3nc4ccsc4c(=O)n3CC2)c1 showed an INHIBITION of 54.4%.
In the case of Cc1ccc(NC(=O)C2CSCN2C(=O)c2cnsn2)c(C)c1 (centres undefined), the INHIBITION is reported as -50.6%.
For c1cnc2[nH]c(C3CCCNC3)c(CN3CCCOCC3)c2c1 (centres undefined), the INHIBITION was -15.3%.
Cc1nn(CC(C)C)c(N(C)C)c1CNCCCNS(C)(=O)=O showed an INHIBITION of 42.1%.
Work on CCc1nc(N)nc(N(C)Cc2nncn2CCOC)c1C yielded an INHIBITION of 73.5%.
Compound O=C(NCCn1ccnc1)N1CCCN(Cc2cccs2)CC1 has an INHIBITION of -39.7%.
Compound CCCC(=O)N1CCC(c2nn(C)c(=O)n2-c2ccccc2)CC1 has an INHIBITION of 28.7%.
For CC(C)OCc1cccc(NC(=O)N(C)Cc2ncnn2C)c1, the INHIBITION was 45.8%.
O=C1COC2(CCN(CC3CC3)CC2)CN1c1cncnc1 was tested, and the INHIBITION was -33.3%.
C[C@@H]1CN(c2ccc(Cl)cn2)CC[C@@]1(O)C1CCOCC1 gave an INHIBITION of 17.215%.
CCC1COCCN1C(=O)NCc1nccn1Cc1ccccc1 (centres undefined) gave an INHIBITION of 40.7%.
COc1ccccc1C1CNC(=O)c2nc(-c3cnn(C)c3)[nH]c2C1 (centres undefined) showed an INHIBITION of -36.5%.
For COCCC(=O)N1CCC2(COCc3cnc(-c4cccnc4)nc32)C1 (centres undefined), the INHIBITION was 33.1%.
Compound CCC(CC)c1cc(CNC(=O)N2CCC(CO)CC2)on1 has an INHIBITION of 40.4%.
In the case of Fc1cccc(N2CCCC3(CN(Cc4ccncc4)CCO3)C2)c1 (centres undefined), the INHIBITION is reported as 81.3%.
Cc1ccc(OCCN(C)Cc2ccc(S(=O)(=O)N(C)C)o2)cc1 showed an INHIBITION of 47.7%.
CNC(=O)C(C)S(=O)(=O)Cc1csc(-c2cccs2)n1 (centres undefined) gave an INHIBITION of 30.1%.
CCN1C[C@@H]2C[C@H](C(=O)Nc3ccccc3)[C@H](C1)O2 showed an INHIBITION of 1.94%.
With COc1cccc(Nc2nc(C3CCCNC3)c3ccccn23)c1 (centres undefined) the INHIBITION was -23.425%.
CN(Cc1cc(C2CC2)[nH]n1)C(=O)c1cnn2ccn(C)c12 showed an INHIBITION of 14.9%.
In the case of CCS(=O)(=O)N1CCN(CCn2cccn2)c2nc(C)ccc2C1, the INHIBITION is reported as 26.3%.
COc1ccc2c(c1)OCC(CNC(=O)c1cnc(NC(C)C)nc1)C2 (centres undefined) showed an INHIBITION of -42.8%.
For Cc1ccccc1N1CCN(C2CCCN(C(=O)CCC(C)C)C2)CC1 (centres undefined), the INHIBITION was 46.6%.
In the case of CC(=O)c1cnc(NCCN2CCCC(c3ccccc3)C2)nc1C (centres undefined), the INHIBITION is reported as 23.3%.
In the case of CNc1nnc(CCn2nc(C)c(Br)c2C)s1, the INHIBITION is reported as 7.38%.
For CCCOc1ccc(CC2=NC(C)(CO)CO2)cc1 (centres undefined), the INHIBITION was 58.3%.
In the case of Fc1cccc(F)c1Cn1c(C2CCCNC2)cc2cccnc21 (centres undefined), the INHIBITION is reported as 30.74%.
